About 7,900 targets were measured; listed, in parts, are those with a hit and a random draw of the rest. About 0.6% of all pairs of compound and target were hits. Unmarked numbers belong to inactive results.
Tests used:
Assay in all cases: log2 fold change, soluble protein after heating vs DMSO (PISA); higher = thermal stabilisation; K562 cells, 10 uM, 30 min; active = over 0.2 and 3.5 SD of the protein, either way, in both replicates (recomputed)
[1] = compound: CC1=C(C=C(C=C1)NC(=O)C2=CC(=CC=C2)C(C)(C)C#N)NC3=CC4=C(C=C3)N=CN(C4=O)C
Outline: (§1)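 K562 cells at 2×10^6 cells/mL were exposed to 10 μM compound for 30 min, then aliquots were heated for 3 min across 48°C-58°C, pooled, and extracted in PBS containing 0.5% NP-40 at 4°C. The supernatant after 21,000xg for 90 min was taken as soluble protein and measured by TMTpro 16plex LC-MS/MS with channel sums equalised. Thermal stability is reported relative to control samples, with values from duplicates. Fold changes are given on a log2 scale.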

[2] = compound: CC1=C(C=C(C=C1)NC(=O)C2=CC(=CC=C2)N(C)C)NC(=O)C3=CC=C(C=C3)O
Outline: as §1

[3] = compound: CC1=CC=C(C=C1)SC2=C3C=C(SC3=CN=C2)C(=O)N
Outline: as §1

[4] = compound: CC1=NC(=CC=C1)C2=C(N=C(N2)C(C)(C)C)C3=CC4=NC=CN=C4C=C3
Outline: as §1

Nexturastat A = compound: CCCCN(Cc1ccc(C(=O)NO)cc1)C(=O)Nc1ccccc1 [Nexturastat A]
Outline: as §1

vemurafenib = compound: CCCS(=O)(=O)Nc1ccc(F)c(C(=O)c2c[nH]c3ncc(-c4ccc(Cl)cc4)cc23)c1F [vemurafenib]
Outline: as §1

[5] = compound: CCCS(=O)(=O)Nc1ccc(F)c(C(=O)c2c[nH]c3ncc(Cl)cc23)c1F
Outline: as §1

[6] = compound: CCCc1cc(C)[nH]c(=O)c1CNC(=O)c1cc(-c2ccnc(N3CCN(C)CC3)c2)cc2c1cnn2C(C)C
Outline: as §1

givinostat = compound: CCN(CC)Cc1ccc2cc(COC(=O)Nc3ccc(C(=O)NO)cc3)ccc2c1 [givinostat]
Outline: as §1

barasertib = compound: CCN(CCCOc1ccc2c(Nc3cc(CC(=O)Nc4cccc(F)c4)[nH]n3)ncnc2c1)CCOP(=O)(O)O [barasertib]
Outline: as §1

[7] = compound: CC[C@@H]1C(=O)N(C)c2cnc(Nc3ccc(C(=O)NC4CCN(C)CC4)cc3OC)nc2N1C1CCCC1
Outline: as §1

volasertib = compound: CC[C@@H]1C(=O)N(C)c2cnc(Nc3ccc(C(=O)N[C@H]4CC[C@H](N5CCN(CC6CC6)CC5)CC4)cc3OC)nc2N1C(C)C [volasertib]
Outline: as §1

[8] = compound: CC[C@H](C)N1C=C(C2=C(C=C(C=C21)C3=CN=C(C=C3)N4CCNCC4)C(=O)NCC5=C(C=C(NC5=O)C)C)C
Outline: as §1

epoxomicin = compound: CC[C@H](C)[C@@H](C(=O)N[C@@H]([C@@H](C)O)C(=O)N[C@@H](CC(C)C)C(=O)[C@]1(CO1)C)NC(=O)[C@H]([C@@H](C)CC)N(C)C(=O)C [epoxomicin]
Outline: as §1

[9] = compound: CCn1c(C(=O)N(C2CC2)C2CC2)cc2c3c(ncn3C)c(Nc3cc(C)n(C)n3)nc21
Outline: as §1

[10] = compound: CCn1cc(-c2ccnc3[nH]c(-c4cccc(CN(C)C)c4)cc23)c(-c2ccc(NC(=O)N(C)C)cc2)n1
Outline: as §1

[11] = compound: CN(C)CC(=O)Nc1ccc2[nH]c(=O)c3ccccc3c2c1
Outline: as §1

rosiglitazone = compound: CN(CCOC1=CC=C(C=C1)C[C@H]2C(=O)NC(=O)S2)C3=CC=CC=N3 (racemic) [rosiglitazone]
Outline: as §1

[12] = compound: CN1C2=C(C3=C1C(=O)N(N=C3)CC4=CC(=CC=C4)N)SC(=C2)S(=O)C
Outline: as §1

[13] = compound: CN1CCC(CNc2ccc3ncc(-c4cccc(OC(F)(F)F)c4)n3n2)CC1
Outline: as §1

Sequence of UniProt Q9UEY8 (Q9UEY8 whole entry, looked up): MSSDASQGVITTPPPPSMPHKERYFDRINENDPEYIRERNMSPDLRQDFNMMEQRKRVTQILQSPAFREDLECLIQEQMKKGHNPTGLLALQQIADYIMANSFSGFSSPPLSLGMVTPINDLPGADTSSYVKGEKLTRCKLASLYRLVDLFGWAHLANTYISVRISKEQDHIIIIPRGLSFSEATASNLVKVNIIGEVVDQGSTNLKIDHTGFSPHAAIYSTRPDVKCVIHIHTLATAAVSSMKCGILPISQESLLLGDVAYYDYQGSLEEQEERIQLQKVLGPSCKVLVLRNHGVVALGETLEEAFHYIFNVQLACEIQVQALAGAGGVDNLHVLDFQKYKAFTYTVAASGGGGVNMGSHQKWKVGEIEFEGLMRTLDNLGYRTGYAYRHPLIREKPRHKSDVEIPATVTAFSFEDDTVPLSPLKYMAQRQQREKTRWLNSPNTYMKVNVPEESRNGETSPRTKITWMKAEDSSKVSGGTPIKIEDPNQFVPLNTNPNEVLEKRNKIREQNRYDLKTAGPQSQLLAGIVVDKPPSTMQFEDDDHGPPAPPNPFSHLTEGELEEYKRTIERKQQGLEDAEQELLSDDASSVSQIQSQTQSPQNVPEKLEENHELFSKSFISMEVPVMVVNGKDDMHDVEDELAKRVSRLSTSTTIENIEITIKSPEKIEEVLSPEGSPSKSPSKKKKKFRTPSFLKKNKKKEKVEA
Sequence of UniProt Q93050 (Q93050 whole entry, looked up): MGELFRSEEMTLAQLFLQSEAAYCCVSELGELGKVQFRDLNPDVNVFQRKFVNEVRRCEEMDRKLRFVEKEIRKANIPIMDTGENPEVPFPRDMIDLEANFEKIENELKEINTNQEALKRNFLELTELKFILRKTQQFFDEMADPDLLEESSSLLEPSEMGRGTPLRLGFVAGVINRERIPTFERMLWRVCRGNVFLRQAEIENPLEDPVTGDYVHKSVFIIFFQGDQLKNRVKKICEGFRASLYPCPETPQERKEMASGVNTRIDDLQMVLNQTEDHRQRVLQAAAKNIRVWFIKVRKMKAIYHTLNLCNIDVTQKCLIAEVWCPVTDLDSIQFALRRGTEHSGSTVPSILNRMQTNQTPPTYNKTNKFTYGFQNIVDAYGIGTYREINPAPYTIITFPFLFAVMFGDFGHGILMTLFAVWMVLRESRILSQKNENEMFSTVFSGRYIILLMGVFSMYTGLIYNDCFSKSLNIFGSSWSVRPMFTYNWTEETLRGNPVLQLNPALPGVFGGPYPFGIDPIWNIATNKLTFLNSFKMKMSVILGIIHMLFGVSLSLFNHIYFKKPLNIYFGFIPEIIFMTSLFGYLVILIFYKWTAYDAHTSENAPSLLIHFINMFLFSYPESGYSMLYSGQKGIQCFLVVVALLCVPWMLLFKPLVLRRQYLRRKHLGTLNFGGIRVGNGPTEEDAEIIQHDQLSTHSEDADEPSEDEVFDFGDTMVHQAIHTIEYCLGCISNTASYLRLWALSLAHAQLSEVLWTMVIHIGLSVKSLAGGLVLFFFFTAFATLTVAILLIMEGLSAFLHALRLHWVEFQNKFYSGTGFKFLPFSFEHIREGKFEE
Sequence of UniProt Q9BUT1 (Q9BUT1 whole entry, looked up): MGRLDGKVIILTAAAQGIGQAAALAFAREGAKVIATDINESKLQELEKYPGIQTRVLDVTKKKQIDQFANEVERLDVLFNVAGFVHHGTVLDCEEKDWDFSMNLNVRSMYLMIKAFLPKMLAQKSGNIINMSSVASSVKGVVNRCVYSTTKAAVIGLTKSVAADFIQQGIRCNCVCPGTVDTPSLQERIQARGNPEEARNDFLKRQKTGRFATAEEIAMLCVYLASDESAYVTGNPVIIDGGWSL
Sequence of UniProt Q8TDN6 (Q8TDN6 whole entry, looked up): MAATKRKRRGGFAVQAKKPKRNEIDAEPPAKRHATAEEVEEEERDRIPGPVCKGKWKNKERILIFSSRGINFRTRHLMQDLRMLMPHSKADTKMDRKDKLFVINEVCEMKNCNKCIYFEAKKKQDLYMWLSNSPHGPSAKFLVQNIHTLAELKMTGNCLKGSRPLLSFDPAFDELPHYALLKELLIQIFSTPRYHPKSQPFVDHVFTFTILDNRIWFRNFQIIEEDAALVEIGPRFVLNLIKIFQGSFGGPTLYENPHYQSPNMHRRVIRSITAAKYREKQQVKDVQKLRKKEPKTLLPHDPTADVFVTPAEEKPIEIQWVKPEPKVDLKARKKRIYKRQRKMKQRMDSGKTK
Sequence of UniProt P49189 (P49189 whole entry, looked up): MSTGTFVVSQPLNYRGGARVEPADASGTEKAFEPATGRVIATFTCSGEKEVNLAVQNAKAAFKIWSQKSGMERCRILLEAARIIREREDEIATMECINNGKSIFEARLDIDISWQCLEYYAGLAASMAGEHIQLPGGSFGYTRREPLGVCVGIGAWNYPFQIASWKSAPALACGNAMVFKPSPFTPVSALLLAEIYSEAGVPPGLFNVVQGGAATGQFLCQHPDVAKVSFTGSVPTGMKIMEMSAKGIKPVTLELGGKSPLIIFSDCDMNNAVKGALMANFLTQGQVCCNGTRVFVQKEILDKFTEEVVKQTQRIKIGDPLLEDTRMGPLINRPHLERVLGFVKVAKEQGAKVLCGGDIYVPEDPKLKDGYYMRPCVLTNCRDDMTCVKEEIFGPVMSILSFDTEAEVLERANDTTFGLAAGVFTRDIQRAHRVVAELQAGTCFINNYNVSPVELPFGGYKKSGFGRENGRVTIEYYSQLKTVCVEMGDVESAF
Sequence of UniProt Q9Y6D6 (Q9Y6D6 whole entry, looked up): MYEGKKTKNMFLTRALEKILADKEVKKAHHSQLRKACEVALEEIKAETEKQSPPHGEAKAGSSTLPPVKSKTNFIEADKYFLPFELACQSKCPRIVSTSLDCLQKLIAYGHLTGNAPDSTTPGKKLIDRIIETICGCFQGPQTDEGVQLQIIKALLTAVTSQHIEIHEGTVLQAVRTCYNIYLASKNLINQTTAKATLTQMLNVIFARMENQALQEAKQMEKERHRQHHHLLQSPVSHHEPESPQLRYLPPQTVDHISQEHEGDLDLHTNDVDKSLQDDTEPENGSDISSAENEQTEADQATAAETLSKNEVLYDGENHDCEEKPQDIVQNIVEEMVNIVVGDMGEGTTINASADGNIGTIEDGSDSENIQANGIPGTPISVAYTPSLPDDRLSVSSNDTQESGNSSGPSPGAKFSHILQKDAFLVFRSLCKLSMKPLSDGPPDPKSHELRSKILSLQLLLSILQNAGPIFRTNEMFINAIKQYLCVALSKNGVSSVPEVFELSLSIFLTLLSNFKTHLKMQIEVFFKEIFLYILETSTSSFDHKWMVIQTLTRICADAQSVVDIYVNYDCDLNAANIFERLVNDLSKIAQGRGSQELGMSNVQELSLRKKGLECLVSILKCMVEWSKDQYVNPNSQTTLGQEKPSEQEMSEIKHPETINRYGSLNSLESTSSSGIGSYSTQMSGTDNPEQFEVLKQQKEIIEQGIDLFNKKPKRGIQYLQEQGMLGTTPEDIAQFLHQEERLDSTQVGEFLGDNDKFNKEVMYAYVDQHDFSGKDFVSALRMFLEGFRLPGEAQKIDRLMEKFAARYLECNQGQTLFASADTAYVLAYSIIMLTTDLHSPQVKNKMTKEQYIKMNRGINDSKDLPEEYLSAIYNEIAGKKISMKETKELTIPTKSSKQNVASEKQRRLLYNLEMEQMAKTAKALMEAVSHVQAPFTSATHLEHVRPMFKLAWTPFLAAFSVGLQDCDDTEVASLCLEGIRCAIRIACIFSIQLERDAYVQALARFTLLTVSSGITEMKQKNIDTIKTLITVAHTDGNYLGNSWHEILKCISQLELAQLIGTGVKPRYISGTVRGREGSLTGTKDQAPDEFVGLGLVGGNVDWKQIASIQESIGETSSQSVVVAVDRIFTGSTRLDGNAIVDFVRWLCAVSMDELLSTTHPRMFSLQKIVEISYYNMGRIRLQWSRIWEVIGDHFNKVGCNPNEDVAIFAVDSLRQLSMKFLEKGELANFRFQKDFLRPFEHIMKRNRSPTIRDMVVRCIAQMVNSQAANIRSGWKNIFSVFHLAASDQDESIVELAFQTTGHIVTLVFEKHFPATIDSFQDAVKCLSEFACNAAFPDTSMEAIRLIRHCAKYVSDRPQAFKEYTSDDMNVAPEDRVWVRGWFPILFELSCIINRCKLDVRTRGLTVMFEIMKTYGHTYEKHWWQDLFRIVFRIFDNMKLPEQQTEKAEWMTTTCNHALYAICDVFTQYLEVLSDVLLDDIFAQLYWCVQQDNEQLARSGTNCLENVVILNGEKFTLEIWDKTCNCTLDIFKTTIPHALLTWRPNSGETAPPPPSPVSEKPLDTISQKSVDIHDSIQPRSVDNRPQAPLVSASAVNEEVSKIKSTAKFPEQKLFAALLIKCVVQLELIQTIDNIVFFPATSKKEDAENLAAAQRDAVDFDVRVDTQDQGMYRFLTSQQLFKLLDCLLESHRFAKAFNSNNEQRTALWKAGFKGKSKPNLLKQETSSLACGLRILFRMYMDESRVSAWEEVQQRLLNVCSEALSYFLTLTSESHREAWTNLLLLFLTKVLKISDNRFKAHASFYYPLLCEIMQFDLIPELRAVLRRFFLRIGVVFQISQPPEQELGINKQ
Sequence of UniProt Q9HC16 (Q9HC16 whole entry, looked up): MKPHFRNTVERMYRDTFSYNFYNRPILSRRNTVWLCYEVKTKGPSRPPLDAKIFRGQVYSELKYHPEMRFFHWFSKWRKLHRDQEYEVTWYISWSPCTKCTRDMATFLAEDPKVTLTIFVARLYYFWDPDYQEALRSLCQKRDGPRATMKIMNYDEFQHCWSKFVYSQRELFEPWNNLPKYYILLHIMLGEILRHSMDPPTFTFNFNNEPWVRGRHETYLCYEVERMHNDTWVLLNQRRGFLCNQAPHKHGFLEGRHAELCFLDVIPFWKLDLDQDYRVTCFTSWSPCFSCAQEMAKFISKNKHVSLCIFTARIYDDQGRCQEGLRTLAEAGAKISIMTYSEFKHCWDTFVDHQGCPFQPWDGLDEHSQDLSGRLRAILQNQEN

Target | log2 fold change [1] | log2 fold change [2] | log2 fold change [3] | log2 fold change [4] | log2 fold change (Nexturastat A) | log2 fold change (vemurafenib) | log2 fold change [5] | log2 fold change [6] | log2 fold change (givinostat) | log2 fold change (barasertib) | log2 fold change [7] | log2 fold change (volasertib) | log2 fold change [8] | log2 fold change (epoxomicin) | log2 fold change [9] | log2 fold change [10] | log2 fold change [11] | log2 fold change (rosiglitazone) | log2 fold change [12] | log2 fold change [13]
BPHL (UniProt Q86WA6) | -0.037 | -0.031 | -0.058 | 0.017 | -0.205 | 0.004 | -0.062 | 0.057 | 0.023 | -0.006 | 0.013 | -0.005 | 0.065 | 0.005 | 0.027 | -0.017 | -0.07 | 0.041 | 0.017 | 0.063
ALG5 (UniProt Q9Y673) | 0.039 | 0.019 | -0.001 | 0.049 | -0.055 | 0.035 | 0.059 | 0.025 | 0.01 | 0.02 | -0.028 | -0.026 | 0.017 | 0.043 | -0.036 | -0.069 | 0.035 | 0.078 | -0.088 | 0.017
ACSF3 (UniProt Q4G176) | -0.002 | 0.038 | 0.007 | 0.023 | -0.005 | 0.029 | 0.003 | 0.008 | -0.022 | 0.051 | -0.014 | -0.093 | 0.039 | 0.152 | 0.034 | -0.17 | 0.008 | 0.125 | 0.016 | -0.116
AURKA (UniProt O14965) | -0.008 | -0.041 | -0.011 | -0.036 | 0.096 | -0.026 | 0.006 | 0.01 | 0.257 | 0.114 | 0.017 | 0.134 | -0.022 | 0.113 | 0.004 | 0.733 (active) | 0 | -0.015 | 0.029 | 0.14
ARFGEF1 (UniProt Q9Y6D6) | -0.03 | -0.013 | -0.014 | 0 | -0.042 | 0.035 | 0.041 | 0.155 | 0.029 | -0.015 | -0.022 | -0.248 | 0.01 | 0.033 | -0.007 | 0.011 | -0.005 | 0.045 | -0.037 | -0.046
BRIX1 (UniProt Q8TDN6) | 0.038 | -0.061 | -0.09 | -0.134 | 0.37 | -0.11 | 0.008 | 0.159 | 0.15 | -0.197 | 0.166 | 0.317 | 0.048 | -0.343 | -0.041 | 0.31 | -0.143 | -0.266 | 0.36 | 0.481
ATP6V0A1 isoform 3 (UniProt Q93050) | 0.038 | -0.034 | -0.006 | -0.051 | 0.198 | 0.017 | 0 | 0.032 | 0.031 | 0.006 | -0.056 | 0.174 | -0.01 | 0.044 | 0.034 | -0.054 | -0.009 | -0.017 | 0.239 | -0.137
BTBD6 (UniProt Q96KE9) | -0.061 | -0.108 | 0.003 |  | 0.531 | 0.002 | 0.007 | -0.017 | 0.358 | -0.017 | 0.017 | 0.001 | -0.033 | -0.059 | -0.163 | -0.356 | 0.066 | 0 | -0.112 | -0.021
ARRDC1 (UniProt Q8N5I2) | -0.061 | 0 | 0.071 |  | 0.021 | 0.048 | 0.039 | 0.023 | 0.136 | -0.179 | -0.063 | -0.137 | -0.09 | -0.057 | 0.09 | 0 | 0.023 | -0.072 | -0.038 | 0.027
ACTBL2 (UniProt Q562R1) | 0.238 | 0.243 | -0.385 |  | -0.049 | 0.139 | -0.41 | 0.073 | -0.342 | 0.161 | -0.121 | 0.153 | -0.133 | -0.1 | 0.05 | 0.162 | -0.3 | 0.07 | 0.011 | 0.065
AAR2 (UniProt Q9Y312) | -0.01 | -0.026 | -0.032 | -0.035 | 0.074 | -0.018 | 0.021 | -0.105 | 0.018 | -0.023 | -0.032 | -0.016 | -0.03 | 0.037 | -0.038 | 0.106 | -0.001 | 0 | -0.087 | -0.096
AMD1 (UniProt P17707) | 0.013 | -0.142 | 0.049 | 0.078 | -0.048 | -0.126 | 0.041 | -0.027 | 0.07 | 0.016 | 0.061 | -0.098 | 0.099 | 0.057 | -0.073 | -0.033 | -0.101 | 0.089 |  | -0.091
BDH2 (UniProt Q9BUT1) | -0.051 | -0.085 | 0.086 | 0.016 |  | 0.447 (active) | -0.077 | -0.019 | -0.033 | -0.019 |  | -0.126 |  |  | 0 | 0.005 | 0.367 | 0.001 | -0.028 | -0.033
ALDH9A1 (UniProt P49189) | 0.004 | 0.004 | -0.015 |  | -0.125 | 0.026 | 0.005 | 0.18 | 0.058 | 0.05 | -0.035 | 0.009 | 0.111 | -0.011 | 0.095 | -0.005 | 0 | -0.062 | -0.015 | 0.016
ADD3 isoform 2 (UniProt Q9UEY8) | 0.034 | -0.021 | -0.08 | -0.017 | -0.029 | 0.059 | 0.014 | -0.017 |  |  | 0.021 | -0.037 |  | -0.022 |  | 0.066 | 0.036 |  | -0.093 | -0.128
ADAM15 (UniProt Q13444) | -0.045 | 0.056 | 0 | -0.14 | -0.016 | -0.022 | 0.007 |  | 0.308 | -0.043 |  | -0.103 | -0.02 | 0.034 | -0.177 | -0.001 | 0.066 | -0.099 | -0.028 | -0.016
APOBEC3G (UniProt Q9HC16) | -0.019 | 0.069 | -0.064 | -0.014 | 0.172 | 0.069 | -0.083 | 0.051 | 0.129 | 0.019 | 0.267 | -0.008 | 0.051 | -0.146 | 0.006 |  | -0.148 | -0.115 | 0.025 | 
